# Source: PubChem
# Pf growth 48h: P. falciparum growth inhibition at 48 hours (one generation). P. falciparum luciferase growth in erythrocytes, 48 h. Potency, µM (series often up to 28.7 µM), without a hit: at the highest dose activity change, negative = inhibition, usual class: inhibitors. 5.9% of 310,000 active; note: potency is the fitted concentration of half-maximal effect; % is set by controls: 0 for no effect and ±100 for the full control effect
#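 Firefly luciferase activity from engineered P. falciparum reports growth; inhibitors lower the luminescent signal. Cultures contained 2% hematocrit erythrocytes at 0.1% final parasitemia.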
# Sm TGR block: inhibitors of Schistosoma mansoni thioredoxin glutathione reductase. purified TGR, DTNB reduction, TNB absorbance 405 nm. Potency, µM (highest dose often 114 µM), without a hit: at the highest dose activity change, negative = inhibition, actives largely listed as inhibitors. 3% of 360,000 active; note: potency is the fitted concentration of half-maximal effect; % is set by controls: 0 for no effect and ±100 for the full control effect; nearly all actives have a fitted effect of over 60% in size
#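 Kinetic colorimetric format: TGR-catalysed, NADPH-driven DTNB reduction monitored via TNB absorbance. Enzyme dispensed at 20 nM; compound exposure 15 min at room temperature before reaction start.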
# SARS PLpro yeast: blocks SARS-CoV papain-like protease in a yeast assay; Potency, µM (series often up to 32.9 µM), without a hit: at the top dose activity, positive = growth rescue, actives largely listed as activators; 0.19% of 330,000 active; S. cerevisiae expressing SARS-CoV PLpro, growth rescue; calls by dose curve; note: potency is the fitted concentration of half-maximal effect; 0% is about no effect; nearly all actives have a fitted effect of over 55% in size
# HCV inhibitor: blocks hepatitis C virus. Potency, µM (top dose mostly 41.8 µM), inactives show at the highest dose activity change, negative = inhibition, usual class: inhibitors. AID 651820. Huh7.5.1 HCVcc-Cre infection, luciferase reporter, 44 h. 3.4% of 340,000 active; note: potency is the fitted concentration of half-maximal effect; % is set by controls: 0 for no effect and ±100 for the full control effect
#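 Antiviral activity was scored by luciferase reporter output from cells infected with HCVcc-Cre (~0.5 moi) in presence of compound, 44 h infection period, cells seeded 1,000/well 4 h prior.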
# Pf growth 96h: P. falciparum growth inhibition at 96 hour, primary screen for plastid delayed-death inhibitors | P. falciparum luciferase reporter growth, 96 h | Potency, µM (doses to about 28.7 µM), for inactives: top-dose activity change, negative = inhibition, most hits filed as inhibitors | 6.9% of 320,000 active | AID 504834; note: potency is the fitted concentration of half-maximal effect; % is set by controls: 0 for no effect and ±100 for the full control effect
#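 96 h incubation, 37 C, 5% CO2, of luciferase-reporter P. falciparum-infected RBCs (2% hematocrit, 0.05% parasitemia final) with test compounds; endpoint luminescence.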
# HCMV inh: inhibitors of human cytomegalovirus | HFF cells, HCMV-luciferase reporter, 72 h; hits give low values | 4.5% of 410,000 active | activity change, negative = inhibition, % at 57.5 µM; in the data active = activity change below about -60%; inconclusive = no clear call, values can overlap the other calls; inactive = above about -39%; note: % is set by controls: 0 for no effect and ±100 for the full control effect
#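 Steps: HFFs plated, 16 h 37C; compounds added; HCMV-luciferase added to MOI 1 PFU/cell; 72 h 37C; OneGlo reagent, 5 min room temperature; luminescence read, normalized to controls.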
# Active calls of the source: *; ? = inconclusive; / = not tested or not shown; + = active, no number. The list is not random: actives were taken first. Their share in the collection is about 15%. Unless noted, calls come from the whole dose curve; as a rule, active = well fitted curve in the direction sought with a large enough effect; inconclusive = small, poorly fitted or top-dose-only effect, or another doubt; inactive = no such curve, though single readings can be large; an effect the other way counts as inactive or inconclusive.
SMILES,Pf growth 48h,Sm TGR block,SARS PLpro yeast,HCV inhibitor,Pf growth 96h,HCMV inh
O=C(O)COc1cccc(/C=C2/SC(=S)N(Cc3ccccc3)C2=O)c1,3.0%,-4.5%,-1.1%,-1.5%,?,-33.3
O=C(NCCc1c[nH]c2ccccc12)c1cccc(S(=O)(=O)Nc2ccccc2Cl)c1,4.6%,0.4%,-10.6%,8.6%,?,-99.8*
CCCCNc1nc2c(c(=O)n(C)c(=O)n2C)n1CCC,20.2%,-3.3%,-0.4%,?,23.3%,4.1
CC1(CC(=O)N/N=C/c2cc([N+](=O)[O-])c(O)cc2O)OCCO1,-18.1%,-19.7%,-1.9%,8.4%,-6.2%,-4.5
COc1ccc(/C=C2\SC(=S)N(Cc3cccnc3)C2=O)cc1C,?,-3.0%,3.6%,1.9%,?,5.8
COc1ccccc1/C=C/CN1CCCC(CO)(Cc2cccc(Cl)c2)C1 (configuration not stated),?,-1.0%,-0.3%,?,-1.6%,-15.4
CCCCCCCCCCCCCCCCCCCCCC(=O)Nc1ccn([C@@H]2O[C@H](CO)[C@@H](O)[C@@H]2O)c(=O)n1,6.0%,/,/,/,-9.8%,/
O=c1ccc(-c2ccccc2)nn1Cc1ccc(F)cc1Cl,-12.4%,-24.9%,-3.3%,-22.1%,-6.4%,-31.7
Cc1ccccc1N1CCN(C2CCCN(C(=O)CCn3cnnn3)C2)CC1 (configuration not stated),9.1%,-3.6%,2.1%,/,32.6%,22.1
COC(=O)c1ccc(CCc2cc(O)ccc2O)cc1,/,/,/,3.98µM*,/,/
COCCn1c(SCC(=O)c2c(C)[nH]c3ccccc23)nc2cc(C(=O)NC(C)C)ccc2c1=O,/,35.5µM*,/,/,/,17.8
Cc1cc(C)c2nc(NCCCNC(=S)NCCCN(C)C)c(C#N)cc2c1,?,4.4%,-4.6%,11.2µM*,-45.5%,-6.5
COc1ccccc1CNC(=O)c1ccc(CS(=O)Cc2cccc(Cl)c2)o1 (configuration not stated),-2.6%,22.4µM*,4.1%,-3.7%,-3.1%,84.9
COc1ccc(-c2nc(CS(=O)CC(=O)NCc3ccccc3OC)c(C)o2)cc1 (configuration not stated),/,-28.7%,/,/,/,3.9
Cc1ccc(CNC(=O)c2nn(C)c(C)c2[N+](=O)[O-])cc1,-10.6%,4.7%,15.9%,33.0%,-11.1%,-26.6
Cc1ccc(-n2nnnc2CNC(=O)c2ccc([N+](=O)[O-])o2)cc1C,?,?,-10.1%,22.4µM*,?,-26.2
CC(=O)Oc1ccc(-c2csc(Nc3ccccn3)n2)cc1,/,/,/,/,/,18.7
O=C(CN(c1ccc(F)cc1)S(=O)(=O)c1ccccc1)NCCSC1CCCCC1,6.57µM*,-3.5%,-7.4%,-4.9%,?,-29.4
Cc1ccccc1[N+](=O)[O-],30.4%,-15.6%,-5.9%,2.2%,?,16.2
CC(C)C[C@H](NC(=O)c1nc[nH]c1C(=O)NC(c1ccccc1)c1ccccc1)C(=O)OCc1ccccc1,3.7µM*,13.9%,0.9%,?,2.94µM*,17.5
CC(=O)c1c(COC(=O)c2ccccc2Cl)nc2ccccc2[n+]1[O-],19.6%,11.5%,0.4%,?,-3.7%,5.5
C[N+]1(C)C2CCC1CC(OC(=O)c1c[nH]c3ccccc13)C2 (configuration not stated),?,-19.2%,/,-25.3%,6.01µM*,64.8
COCCn1c(C)cc(O)c(C(c2ccccc2OC)N2CCN(c3ccccc3)CC2)c1=O (configuration not stated),/,3.55µM*,/,/,/,9.8
CN1C(=O)C2ON(c3ccccc3)C(c3cccs3)C2C1=O (configuration not stated),5.2%,5.5%,3.4%,19.1%,9.28µM*,0.1
C/C(=N\NC(=O)c1ccc(Cl)c(Cl)c1)c1ccc(Br)s1,-18.1%,4.5%,15.3%,?,10.3%,-83.3*
SMILES,Pf growth 48h,Sm TGR block,SARS PLpro yeast,HCV inhibitor,Pf growth 96h,HCMV inh
CSCCC(NS(=O)(=O)c1ccccc1F)C(=O)NCc1ccncc1 (configuration not stated),-14.5%,-4.3%,-4.4%,16.7%,15.2%,-17.6
CCCC(=O)c1ccc(CP(=O)(OCC)OCC)o1,-12.8%,12.6µM*,-0.7%,22.3%,0.0%,37.0
CCOC(=O)C1CCN(C/C=C/c2ccccc2[N+](=O)[O-])CC1,1.1%,-23.0%,-3.4%,18.4%,226.9%,-9.1
O=C(COc1ccc(Cl)cc1Cl)Nc1ccc(C(=O)OC2CCCCC2)cc1,/,-9.4%,/,/,/,-0.5
Cc1ccc(O)c(NC(=O)COCc2cc(-c3ccco3)on2)c1,/,-3.8%,/,/,/,+
COCCCNC(=O)CNC(=S)N(Cc1ccccc1)Cc1cccnc1,35.6%,5.5%,1.0%,9.6%,10.4µM*,38.9
Nc1cc(C(=O)O)c(Oc2ccc(Cl)cc2Cl)cc1C(=O)O,-1.0%,-5.9%,14.1%,-5.1%,?,14.6
CC1CCC(N2CC(=O)N(C3CCCCC3)C(c3ccc(Cl)cc3)C2=O)CC1 (configuration not stated),/,-0.2%,/,/,/,?
Cc1cc(C(=O)N(NC(=O)C(C)C)c2ccccc2)cs1,-12.3%,-6.2%,2.8%,-14.1%,8.28µM*,-32.8
Cc1ccc2c(c1)C1CN(C)CCC1N2C(=O)CCCN1C(=O)c2cccc3cccc(c23)C1=O (configuration not stated),1.85µM*,-6.6%,-1.3%,?,3.7µM*,-32.7
CC(C)OCCCNC(=O)NC(=O)c1ccc(Cl)cc1,13.9%,12.6%,-1.4%,?,?,-2.9
Cc1cc(C)c(S(=O)(=O)N[C@H]2CC[C@@]34CCCN3C(=O)CCC[C@H]4[C@H]2Cc2ccccc2)c(C)c1,/,/,/,/,/,-21.9
COCCNC(=O)CNC(=S)N(Cc1ccccc1)Cc1cccnc1,7.3%,0.0%,-13.5%,?,11.7µM*,-36.1
CN(C)CCCN1C(=O)C(O)=C(C(=O)c2cc3ccccc3o2)C1c1ccccc1 (configuration not stated),2.5%,-28.7%,4.2%,-11.2%,10.8%,6.9
CN(Cc1ccc(Cl)s1)C(=O)CCl,9.28µM*,2.82µM*,-4.2%,?,1.47µM*,135.1
COc1ccc(N2CCN(CCCNC(=O)CN3CCN(Cc4ccccc4C)C3=O)CC2)cc1,?,0.2%,-4.7%,11.2µM*,-21.2%,?
